From PubChem
Pf Dd2 inh – blocks in vitro growth of P. falciparum Dd2. Potency, µM (top dose mostly 28.9 µM), for the others: top-dose activity, negative = inhibition, most hits filed as inhibitors. P. falciparum Dd2 growth, SYBR Green, 72 h. AID 1347417. actives 4.3% (n = 120,000); active = well fitted inhibition curve with a large enough effect;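 also: plate controls were DMSO vehicle for no effect and reference drug for full effect; nearly all actives have a fitted effect of over 65% in size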
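Infected erythrocytes (Dd2, 0.3% parasitemia, 2.5% hematocrit final) are added to compound in RPMI-1640/Albumax II medium, grown 72 h at 37C in low oxygen, then lysed with saponin/Triton-X containing SYBR Green and read by fluorescence.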
The depositor's hits bear a star; [ ] = another dose, or the depositor's remark. This excerpt belongs to a sample that is enriched for hits. Potency is read from the fitted curve at half-maximal effect.

For CC(C)NC(=O)C1CCCN(c2ncnc3onc(-c4ccc(F)cc4)c23)C1 (centres undefined) the results were Pf Dd2 inh -2.8%.
`CC(C)CCNC[C@H]1O[C@H](Cc2cc(-c3ccc(F)cc3)on2)CC[C@@H]1O` gave Pf Dd2 inh 3.55µM*.
Screening CC[C@H]1CN(C(C)=O)CC[C@H]1CC(=O)NCCOC returned Pf Dd2 inh -19.2%[44.1 µM].
Screening COCCOCc1nc(C2CCN(C(=O)NCc3ccc(C)cc3)CC2)no1 returned Pf Dd2 inh -25.5%.
`Cc1ccc(CN2CC[C@H](c3nc4ccc(C(F)(F)F)cc4[nH]3)C2)cc1` gave Pf Dd2 inh 11.2µM*.
For CNC(=O)[C@H]1C[C@H](Oc2ccccc2)CN1C(=O)c1cc(-c2ccc(F)cc2)n[nH]1 the results were Pf Dd2 inh -17.8%.
Screening COc1cccc(CNC(=O)c2cc(-c3ccc(Cl)s3)nc3ccccc23)c1 returned Pf Dd2 inh -1.9%.
`CC(C)(O)CCc1cccc(C(=O)NCCOc2cccc3cccnc23)c1` gave Pf Dd2 inh -9.0%.
`COc1ccc(-c2nc(C3CC(=O)N(c4ccc(F)cc4)C3)no2)cc1F` (centres undefined) gave Pf Dd2 inh 52.6%.
`Cc1cc(Cn2cc3c4c(cccc42)[C@H](CC(C)C)N[C@H](C(=O)NCCN(C)C)C3)no1` gave Pf Dd2 inh 7.94µM*.
`Cc1ccc(CCNC(=O)CN2C(=O)COc3ccc(S(=O)(=O)N4CCC(C)CC4)cc32)cc1` gave Pf Dd2 inh -20.4%.
Screening CCOC(=O)N1CCN(C(=O)Cn2ncc3c4ccccc4n(Cc4ccc(F)cc4)c3c2=O)CC1 returned Pf Dd2 inh 10µM*.
COc1cccc(Nc2sc(C(=O)c3ccc(F)cc3)c(N)c2C(=O)NCc2ccc(C)cc2)c1 was read as Pf Dd2 inh 10µM*.
Screening COCC1CN(C(=O)c2ocnc2C)CC12CCNCC2 (centres undefined) returned Pf Dd2 inh 60.2%.
COc1ccc(CNC(=O)CC[C@H]2CNC(=O)[C@@H]3[C@@H](CCN3Cc3ccc(C(=O)O)cc3)N2C)cc1 was read as Pf Dd2 inh 7.1%.
CN1CCN([C@H]2CCN(Cc3cccs3)C[C@H]2CCC(=O)O)CC1 was read as Pf Dd2 inh 4.7%.
COC(=O)CNC(=O)c1cc(-c2ccc(Cl)nc2)c2cnn(C)c2n1 was read as Pf Dd2 inh 17.2%.
For FC(F)(F)CN1C2CCC1CN(c1cnc3ccccc3c1)C2 the results were Pf Dd2 inh -27.4%.
For O=C(O)C1CCCN(c2cn[nH]c(=O)c2)C1 (centres undefined) the results were Pf Dd2 inh -6.7%.
`O=C(COc1ccccc1)NC[C@H]1O[C@H](Cc2cc(-c3ccccc3)on2)CC[C@@H]1O` gave Pf Dd2 inh inactive.
For CN(C)CCCn1ccnc1C1CCN(C(=O)C2CCCN(C)C2)CC1 (centres undefined) the results were Pf Dd2 inh 11.4%.
For CCOc1ccccc1NC(=O)N1CCCC(c2noc(COc3ccccc3)n2)C1 (centres undefined) the results were Pf Dd2 inh 5.62µM*.
Screening COC(=O)N1CCC(c2nn(-c3ccc(OC)cc3)c(=O)[nH]2)CC1 returned Pf Dd2 inh inactive.
For Cc1nc(-c2ccco2)cc([C@H]2CN3CC[C@H]2C[C@@H]3CNC(=O)c2cccs2)n1 the results were Pf Dd2 inh 8.91µM*.
`COc1cccc([S+](=O)([O-])N2CCC3(CC2)CC(=O)c2ccc(Cl)cc2O3)c1` gave Pf Dd2 inh -20.7%.
For CC(=O)N1CCC(N2CCOC[C@H]2c2ncc(-c3ccc(S(C)(=O)=O)cc3)[nH]2)CC1 the results were Pf Dd2 inh 16.5%[44.1 µM].
For O=S(=O)(Nc1ncc(CN2CC[C@H]3CNC[C@H]32)cn1)c1ccccc1 the results were Pf Dd2 inh -3.9%.
For O=C(CSc1nc2c([nH]c3ccccc32)c(=O)n1-c1ccc(Cl)cc1)c1ccccc1 the results were Pf Dd2 inh 55.7%.
Screening COC(=O)c1ccc(NC(=O)CSc2nc3c(c(=O)n(C)c(=O)n3C)n2Cc2ccccc2)cc1 returned Pf Dd2 inh 25.5%.
For Cc1cccc(CC(=O)Nc2c(C(=O)Nc3cccc(F)c3)oc3ccccc23)c1 the results were Pf Dd2 inh inactive.
Screening COc1ccccc1C(=O)N1CCC2(C1)C(=O)N(C)c1ccccc12 (centres undefined) returned Pf Dd2 inh inactive.
Screening N#Cc1ccc(C(=O)N2CC[C@@H](CC(=O)O)[C@@H](CC3=NCCc4ccccc43)C2)cc1 returned Pf Dd2 inh inactive.
O=C1Nc2ccccc2CC12CCN2Cc1ccc(C(F)(F)F)cc1 (centres undefined) was read as Pf Dd2 inh inactive.
`Cc1nc(-c2ccccc2Br)cc([C@H]2CN3CC[C@H]2C[C@@H]3CNC(=O)c2cccs2)n1` gave Pf Dd2 inh -21.5%.
Screening CC(C)N1C(=O)CO[C@H](c2ccc(NC(=O)NCc3ccccc3)cc2)[C@H]1CO returned Pf Dd2 inh -29.7%[44.1 µM].
Screening Cc1nn2c(c1-c1ccccc1-c1ccccc1)N(C(=O)c1ccn(C)n1)CCC2 returned Pf Dd2 inh -17.4%[44.1 µM].
For COCCCn1c(C)cnc1CC1CCNCC1 the results were Pf Dd2 inh 4.3%.
Screening Cc1noc(C)c1S(=O)(=O)N1CCCC(Cc2noc(-c3cccnc3)n2)C1 (centres undefined) returned Pf Dd2 inh -13.8%.
For NC(=O)c1cccc(CN2CCC3(CC2)CC(Cc2ccccc2)=NO3)c1 the results were Pf Dd2 inh -4.2%.
For Cc1nnc(N2CCC(C(=O)NCCc3ccccc3Cl)CC2)c2nn(-c3ccccc3)c(C)c12 the results were Pf Dd2 inh 11.2µM*.
Screening Cc1cnc(C(=O)N2CCCN(C(=O)C3CC3)c3ccccc32)cn1 returned Pf Dd2 inh -2.1%.
For Cc1nc(-c2ccco2)cc([C@H]2CN3CC[C@H]2C[C@@H]3CNS(C)(=O)=O)n1 the results were Pf Dd2 inh inactive.
`CC(C)C(=O)Nc1ccc(C2(C(=O)N3CCN(c4ccccc4)CC3)CCCCC2)cc1` gave Pf Dd2 inh 7.94µM*.
Screening O=[S+]1([O-])NCC2(CCN(CC3CCOCC3)C2)Oc2ncccc21 (centres undefined) returned Pf Dd2 inh 12.9%.
CC(=O)c1cccc(NC(=O)OC[C@H]2C[C@@H]3CCN2C[C@@H]3c2cc(C3CCCC3)nc(-c3ccncc3)n2)c1 was read as Pf Dd2 inh -48.0%.
Screening O=C(CN1C(=O)C(c2ccccc2)=NC12CCCCC2)NC1CCCC1 returned Pf Dd2 inh -19.5%.
Screening COc1ccc(C(=O)N2CCn3c(nn(-c4ccncc4)c3=O)C2)cc1 returned Pf Dd2 inh 8.7%.
Screening CN1Cc2ccc(NCc3ccccc3)nc2C(C)(C(=O)NCc2cccnc2)C1 (centres undefined) returned Pf Dd2 inh inactive.
For Cc1cccnc1CN1C[C@@H](F)[C@@H](OCc2nc3ccc(F)cc3[nH]2)C1 the results were Pf Dd2 inh inactive.
COCCNC(=O)[C@@H]1C[C@H](Oc2ccccc2)CN1C(=O)c1n[nH]c(=O)c2ccccc12 was read as Pf Dd2 inh -5.8%.
For CCn1cc(C(=O)N2C[C@H](c3cccc(OC)c3)[C@@H]3[C@H]2C2CCN3CC2)cn1 the results were Pf Dd2 inh -12.1%.
CN1Cc2ccc(NCc3ccccc3)nc2C(C)(C(=O)NC2CCC2)C1 (centres undefined) was read as Pf Dd2 inh 3.98µM*.
For CN1C[C@@H](NC(=O)Nc2ccccc2)C[C@H]1c1nc(-c2cnccn2)no1 the results were Pf Dd2 inh 38.1%[44.1 µM].
`Cc1ccc(NC(=O)C2CCCN(c3nnc(C)c4c(C)n(-c5ccccc5)nc34)C2)cc1Cl` (centres undefined) gave Pf Dd2 inh 24.4%.
Screening CC(C)CNc1ccc2c(n1)C(C)(C(=O)N1CCC1)CN(Cc1ccccc1)C2 (centres undefined) returned Pf Dd2 inh inactive.
For Cc1ccc(Cn2c(CO)cnc2SCc2ccc(F)cc2)cc1 the results were Pf Dd2 inh -20.2%.
`CCS(=O)(=O)c1ccccc1C(=O)N(Cc1cccnc1)c1nc2cc(C)c(C)cc2s1` gave Pf Dd2 inh -1.3%.
